The supplement of paper PMC8728848
Many of the other results were omitted from the sample, so the strongest signals are more common in it than they were.

Experiments:
Assay in all cases: glycan array binding signal (z-score within array); higher = stronger binding
Conditions in all cases: glycan notation: IUPAC condensed, linker removed
Fuc(a1-2)Gal = target: Fuc(a1-2)Gal
How it was run: (§1)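 Negative Z-scores can be read as non-binding. The Z-score is calculated within each array and then averaged across arrays of one protein sequence at different concentrations or buffers and across linkers. Arrays, 3228 in all, were curated from the Consortium for Functional Glycomics database and kept only where the protein sequence was available.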

[1] = target: Fuc(a1-2)Gal(b1-3)GlcNAc(b1-2)Man(a1-3)[Fuc(a1-2)Gal(b1-3)GlcNAc(b1-2)Man(a1-6)]Man(b1-4)GlcNAc(b1-4)[Fuc(a1-6)]GlcNAc
How it was run: as §1

[2] = target: Fuc(a1-2)Gal(b1-3)[Fuc(a1-4)]GlcNAc
How it was run: as §1

Fuc(a1-2)Gal(b1-4)Glc = target: Fuc(a1-2)Gal(b1-4)Glc
How it was run: as §1

[3] = target: Fuc(a1-2)Gal(b1-4)[Fuc(a1-3)]GlcNAc(b1-2)[Fuc(a1-2)Gal(b1-4)[Fuc(a1-3)]GlcNAc(b1-4)]Man(a1-3)[Fuc(a1-2)Gal(b1-4)[Fuc(a1-3)]GlcNAc(b1-2)Man(a1-6)]Man(b1-4)GlcNAc(b1-4)GlcNAc
How it was run: as §1

[4] = target: Fuc(a1-2)[Gal(a1-4)]Gal(b1-4)GlcNAc
How it was run: as §1

[5] = target: Fuc(a1-3)[Gal(b1-4)]GlcNAc(b1-2)Man(a1-3)[Fuc(a1-3)[Gal(b1-4)]GlcNAc(b1-2)Man(a1-6)]Man(b1-4)GlcNAc(b1-4)[Fuc(a1-6)]GlcNAc
How it was run: as §1

[6] = target: Fuc(a1-3)[Gal(b1-4)]GlcNAc6S
How it was run: as §1

[7] = target: Fuc(a1-3)[GalNAc(b1-4)]GlcNAc
How it was run: as §1

[8] = target: Gal(a1-3)Gal(b1-3)GlcNAc(b1-2)Man(a1-3)[Gal(a1-3)Gal(b1-3)GlcNAc(b1-2)Man(a1-6)]Man(b1-4)GlcNAc(b1-4)GlcNAc
How it was run: as §1

[9] = target: Gal(a1-3)Gal(b1-4)GlcNAc(b1-6)GalNAc
How it was run: as §1

Gal(a1-4)Gal(b1-4)Glc = target: Gal(a1-4)Gal(b1-4)Glc
How it was run: as §1

[10] = target: Gal(a1-4)Gal(b1-4)GlcNAc(b1-2)Man(a1-3)[Gal(a1-4)Gal(b1-4)GlcNAc(b1-2)Man(a1-6)]Man(b1-4)GlcNAc(b1-4)GlcNAc
How it was run: as §1

Gal(b1-3)GalNAc = target: Gal(b1-3)GalNAc
How it was run: as §1

[11] = target: Gal(b1-3)GalNAc(a1-3)[Fuc(a1-2)]Gal(b1-4)Glc
How it was run: as §1

[12] = target: Gal(b1-3)GalNAc(a1-3)[Fuc(a1-2)]Gal(b1-4)GlcNAc
How it was run: as §1

[13] = target: Gal(b1-3)GalNAc(b1-4)Gal(b1-4)Glc
How it was run: as §1

[14] = target: Gal(b1-3)GlcNAc(b1-2)Man(a1-3)[GlcNAc(b1-4)][Gal(b1-3)GlcNAc(b1-2)Man(a1-6)]Man(b1-4)GlcNAc(b1-4)GlcNAc
How it was run: as §1

[15] = target: Gal(b1-3)[Fuc(a1-4)]GlcNAc(b1-2)Man(a1-3)[Gal(b1-3)[Fuc(a1-4)]GlcNAc(b1-2)Man(a1-6)]Man(b1-4)GlcNAc(b1-4)[Fuc(a1-6)]GlcNAc
How it was run: as §1

Gal(b1-4)GlcNAc(b1-2)Man = target: Gal(b1-4)GlcNAc(b1-2)Man
How it was run: as §1

[16] = target: Gal(b1-4)GlcNAc(b1-2)Man(a1-3)[Man(a1-6)]Man(b1-4)GlcNAc(b1-4)GlcNAc
How it was run: as §1

[17] = target: Gal(b1-4)GlcNAc(b1-2)[Gal(b1-4)GlcNAc(b1-4)]Man(a1-3)[Gal(b1-4)GlcNAc(b1-2)Man(a1-6)]Man(b1-4)GlcNAc(b1-4)GlcNAc
How it was run: as §1

[18] = target: Gal(b1-4)GlcNAc(b1-3)Gal(b1-4)Glc
How it was run: as §1

Gal6S(b1-3)GlcNAc6S = target: Gal6S(b1-3)GlcNAc6S
How it was run: as §1

B1: B1257 (Bifidobacterium sp) (protein)
chain: MKKSIRLVAAIAALAMTAGISACGSSTNGNQAKSDVTAQDVETALTDTSKNVELTVWAYSAKQMEPTVKAFEKKYPHIKINFVNTGAAGDHFTKFQNVVQAQKDIPDVVQMGANKFQQFAVSGALLNFANDSIEKAWSKLYTKTAWAQVHYAGGLYGAPQDATPLANYVRKDILDEHNLQVPESWEDIYNEGIKLHKEDSNKYMGILGSDISFFTNLYRSVGARLWKVNSVDDVELTMNSGKAKEFTEFLQKCLKDGVLEGGTVFTDEFNRSINDGRYATFINENWMGNTYKEQNPSLKGKMVVAAPPSWKGQPYQSSSVGSMMSVSAACPKEKQAAALAFINWLDSDKDAIQSWQDTNNGNFFMAASVYQDDENQRNKKETDGYYANDDVNAVYFDSMDKVNTDWEYLPFMSQVEVVFNDVIVPQMNENGDLVGAMAKAQQELKTYAKDNGFKVTTDAD
- glycan array binding signal (z-score) (Fuc(a1-2)Gal): 23.9
- glycan array binding signal (z-score) [1]: 0.153
- glycan array binding signal (z-score) [2]: -0.158
- glycan array binding signal (z-score) (Fuc(a1-2)Gal(b1-4)Glc): 3.8
- glycan array binding signal (z-score) [3]: 0.025
- glycan array binding signal (z-score) [4]: -0.086
- glycan array binding signal (z-score) [5]: 0.166
- glycan array binding signal (z-score) [6]: -0.027
- glycan array binding signal (z-score) [7]: 0.046
- glycan array binding signal (z-score) [8]: 0.027
- glycan array binding signal (z-score) [9]: -0.213
- glycan array binding signal (z-score) (Gal(a1-4)Gal(b1-4)Glc): -0.023
- glycan array binding signal (z-score) [10]: 0.48
- glycan array binding signal (z-score) (Gal(b1-3)GalNAc): 0.28
- glycan array binding signal (z-score) [11]: 0.314
- glycan array binding signal (z-score) [12]: -0.014
- glycan array binding signal (z-score) [13]: -0.085
- glycan array binding signal (z-score) [14]: 0.324
- glycan array binding signal (z-score) [15]: 0.461
- glycan array binding signal (z-score) (Gal(b1-4)GlcNAc(b1-2)Man): -0.056
- glycan array binding signal (z-score) [16]: -0.051
- glycan array binding signal (z-score) [17]: -0.081
- glycan array binding signal (z-score) [18]: 0.301
- glycan array binding signal (z-score) (Gal6S(b1-3)GlcNAc6S): -0.051
